This note sets out measurements from PubChem BioAssay (Tox21).

A short description of assay [1]: qHTS assay to identify small molecule agonists of the estrogen receptor alpha (ER-alpha) signaling pathway in the presence of an antagonist - cell viability counter screen (AID 1259386).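 Also: series mostly up to about 92 µM; cells exposed to compounds for 22 h at 37 °C before the viability read; nearly all actives have a fitted effect of over 30% in size.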 The method, boiled down: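 Viability counter screen using VM7Luc4E2 (full-length ER-alpha, four ERE-luciferase). The cells were treated with compounds alongside ICI-182,780 10.0nM for 22hr, and live-cell protease fluorescence was quantified with CellTiter-Fluor.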

A short description of assay [2]: qHTS assay to identify small molecule antagonists of the progesterone receptor (PR) signaling pathway - cell viability counter screen (AID 1346798). Also: series mostly up to about 92 µM; nearly all actives have a fitted effect of over 50% in size. The method, boiled down: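 Following a 4 hr attachment, PR-UAS-bla HEK293T cells in charcoal-stripped FBS medium were exposed to compounds with R5020 for 16 hr; CellTiter-Glo was added and luminescence read after 30 min at room temperature.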

Assay [3] is described as follows: qHTS assay to identify small molecule agonists of the progesterone receptor (PR) signaling pathway - cell viability counter screen (AID 1346799; calls by dose curve; also: nearly all actives have a fitted effect of over 45% in size; also: potency is read from the fitted curve at half-maximal effect). Put shortly:
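Here, 3,000 PR-UAS-bla HEK293T cells per well were treated with compounds for 16 hr after a 6 hr preincubation at 37C and 5% CO2; cell viability is the CellTiter-Glo luminescence signal.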

A short description of assay [4]: qHTS assay to identify small molecule antagonists of the TGF-beta/Smad signaling pathway - cell viability counter screen (AID 1346824). Also: nearly all actives have a fitted effect of over 50% in size. The method, boiled down:
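SBE-bla HEK 293T cells, incubated overnight, then compound plus 0.25 ng/mL TGF-beta1 (stock added) for 5 hr at 37 C. Viability was read in the same wells by CellTiter-Glo luminescence after 30 min at room temperature.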

Assay [5] in a line: qHTS assay to identify small molecule agonists of the TGF-beta/Smad signaling pathway - cell viability counter screen (AID 1346829). Also: top concentration of the series differs between compounds; nearly all actives have a fitted effect of over 45% in size. The method, boiled down:
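SBE-bla HEK 293T cells plated overnight, compound exposure 5 hr at 37 C. Viability read in the same wells by CellTiter-Glo luminescence after 30 min at room temperature, following the beta-lactamase read.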

Assay [6] is described as follows: qHTS assay to identify small molecule agonists of the TGF-beta/Smad signaling pathway (AID 1346859; active = well fitted activation curve with a large enough effect in the signal ratio in the repeat runs, not every such curve was filed as active; the % refers to the signal ratio; also: series mostly up to about 77 µM). The method, boiled down:
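Each well held 4,000 SBE-bla HEK 293T cells incubated overnight before compound addition; 5 hr later the cleavable FRET substrate went on for 2 hr at room temperature, and fluorescence was read at two emissions.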

The target of assay [7] is Thyrotropin-releasing hormone receptor (Homo sapiens) (UniProt P34981). Kind of assay: qHTS assay to identify small molecule antagonists of the thyrotropin-releasing hormone receptor (TRHR) signaling pathway (AID 1346877; active = well fitted inhibition curve with a large enough effect in the repeat runs, not every such curve was filed as active; also: series mostly up to about 51 µM). Put shortly:
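Following an 18 h incubation at 37 °C and a 2 h calcium dye load, TRHR-HEK293 cells were exposed to compound (5 min, room temperature) and challenged with TRH, 1 nM final.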

Assay [8] shares this target. Briefly: qHTS assay to identify small molecule agonists of the thyrotropin-releasing hormone receptor (TRHR) signaling pathway (AID 1346891; calls by dose curve; also: series mostly up to about 58 µM). Put shortly: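 Screening of agonists relied on calcium signalling in HEK293 cells expressing human TRHR: dye loading 2 h at 37 °C preceded compound addition and a 3-min fluorescence time course.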
Assay [9] is described as follows: Human pregnane X receptor (PXR) small molecule agonists, qHTS cell viability counter screen (AID 1346977). Also: nearly all actives have a fitted effect of over 50% in size. Put shortly:
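Tox21 qHTS format; PXR-Luc HepG2, 2,000/well, charcoal-stripped FBS 5%. Cpd exposure 24hr. Read: CellTiter-Fluor fluorescence, multiplexed with luciferase.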

Assay [10] can be described thus: Caspase-3/7 induction in HepG2 cells by small molecules, qHTS assay (AID 1346978). Also: nearly all actives have a fitted effect of over 15% in size. Put shortly: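 Wild-type HepG2 cells, 2,000/well, settled 5 hr at 37 C and 5% CO2, then compound-treated for 17 hr; caspase-3/7 activity read by luminescent Caspase-Glo 3/7 after 30 min at room temperature.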
Assay [11] in a line: Caspase-3/7 induction in CHO-K1 cells by small molecules, qHTS cell viability counter screen (AID 1346979). Also: nearly all actives have a fitted effect of over 35% in size. Also: potency is read from the fitted curve at half-maximal effect. Put shortly: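 CellTiter-Fluor viability check, qHTS format: wild-type CHO-K1, 16hr compound treatment, 1hr reagent incubation, fluorescence read.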
A short description of assay [12]: Caspase-3/7 induction in CHO-K1 cells by small molecules, qHTS assay (AID 1346980). Also: nearly all actives have a fitted effect of over 15% in size. Put shortly: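 Wild-type CHO-K1 cells exposed to compounds for 17hr at 37 C, 5% CO2. Caspase-3/7 activity then measured by Caspase-Glo 3/7 luminescence after 30min at room temperature.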
Assay [13] in a line: Caspase-3/7 induction in HepG2 cells by small molecules, qHTS cell viability counter screen (AID 1346981). Also: series mostly up to about 92 µM; nearly all actives have a fitted effect of over 30% in size. Put shortly:
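Viability determined by CellTiter-Fluor fluorescence in HepG2 wells also used for the luminescent Caspase-Glo 3/7 read. Compounds were present for 16 hr at 37 C, 5% CO2 before reagent addition.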

Assay [14] concerns the target Nuclear receptor subfamily 1 group I member 2 (Homo sapiens) (UniProt O75469). Kind of assay: Human pregnane X receptor (PXR) small molecule agonists, qHTS assay (AID 1346982). Also: nearly all actives have a fitted effect of over 35% in size. Also: potency is read from the fitted curve at half-maximal effect. The method, boiled down: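 Compound-induced hPXR transactivation of a CYP3A4 luciferase reporter was scored in HepG2 PXR-Luc cells over 24 hr at 37 C, 5% CO2, by luminescence.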
The target of assay [15] is Cytochrome P450 2D6 (Homo sapiens) (UniProt P10635). Kind of assay: Cytochrome P450 Family 2 Subfamily D Member 6 (CYP2D6) small molecule antagonists: luciferase reporter qHTS assay (AID 1671196). Also: nearly all actives have a fitted effect of over 50% in size. Also: potency is read from the fitted curve at half-maximal effect. The method, boiled down:
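Each well received CYP2D6 with its proluciferin substrate and chemical, sat 10 min, then got NADPH regeneration solution for 1 h at room temperature. Luminescence in RLU served as the activity measure.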

Assay [16] addresses Progesterone receptor (Homo sapiens) (UniProt P06401). Briefly: qHTS assay to identify small molecule antagonists of the progesterone receptor (PR) signaling pathway (AID 1346795; active = well fitted inhibition curve with a large enough effect in the signal ratio in the repeat runs, not every such curve was filed as active; the % refers to the signal ratio; also: potency is read from the fitted curve at half-maximal effect). Put shortly: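 In HEK293T cells bearing the PR-UAS-bla reporter, compound effects on promegestone-driven (1 nM) beta-lactamase expression are assessed after 16 hr using a fluorescent FRET substrate incubated 2 hr at room temperature.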

The target of assay [17] is Nuclear receptor subfamily 1 group I member 2 (Homo sapiens) (UniProt O75469). Briefly: CYP3A4 induction through human pregnane X receptor (PXR) by small molecules, qHTS assay (AID 1346984). Also: nearly all actives have a fitted effect of over 40% in size. Put shortly:
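Readings come from a luciferase reporter: DPX-2 cells, which are HepG2 cotransfected with PXR and a CYP3A4-promoter construct, were exposed to test compounds for 24 h at 37C before One-Glo detection.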

The target is the same in assay [18]. Kind of assay: Human pregnane X receptor (PXR) activation by small molecules, qHTS assay (AID 1346985). Also: potency is read from the fitted curve at half-maximal effect; nearly all actives have a fitted effect of over 40% in size. The method, boiled down: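 DPX-2 cells (HepG2 co-transfected with a PXR response element and a CYP3A4-promoter luciferase construct) were seeded at 2,000 per well, rested 5 hr at 37C, then exposed to DMSO-dissolved compounds for 24 hr. Activation was read as luciferase luminescence.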

The target of assay [19] is Progesterone receptor (Homo sapiens) (UniProt P06401). Kind of assay: qHTS assay to identify small molecule agonists of the progesterone receptor (PR) signaling pathway (AID 1346784; calls by dose curve; also: nearly all actives have a fitted effect of over 30% in size). Put shortly:
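Compounds were tested for PR agonism in HEK 293T cells bearing a beta-lactamase gene under UAS control. Treatment lasted 16 hr at 37C; signal came from fluorescence of a FRET substrate.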

“And” between values parts separate entries of the source, which are not always exact repeats. Equal entries are not always repeated. Results filed as inconclusive are left out. A structure can be active in one record and inactive in another. The source made the active and inactive calls. Unless noted, calls follow the shape of the dose curve; as a rule, active = well fitted curve in the direction sought with a large enough effect in the repeat runs; inconclusive = weak or mixed curves; inactive = no such curve, though single readings can be large; an effect the other way counts as inactive or inconclusive.

Cytochrome P450 2D6 (Homo sapiens), sequence (P10635 whole entry, looked up): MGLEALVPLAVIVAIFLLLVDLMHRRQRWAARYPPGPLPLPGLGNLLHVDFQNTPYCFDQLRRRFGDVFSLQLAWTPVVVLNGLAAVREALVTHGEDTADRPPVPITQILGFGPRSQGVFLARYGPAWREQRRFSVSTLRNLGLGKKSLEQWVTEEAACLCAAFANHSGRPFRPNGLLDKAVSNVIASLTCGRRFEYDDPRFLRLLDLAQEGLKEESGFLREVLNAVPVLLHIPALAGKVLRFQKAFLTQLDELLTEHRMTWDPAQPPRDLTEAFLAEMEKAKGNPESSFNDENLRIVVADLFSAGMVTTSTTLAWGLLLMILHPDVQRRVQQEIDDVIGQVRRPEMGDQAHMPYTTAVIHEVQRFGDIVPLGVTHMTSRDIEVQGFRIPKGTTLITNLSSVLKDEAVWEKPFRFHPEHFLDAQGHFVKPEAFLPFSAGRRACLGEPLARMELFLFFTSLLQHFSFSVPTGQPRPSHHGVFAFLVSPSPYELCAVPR
Progesterone receptor (Homo sapiens), sequence (P06401 whole entry, looked up): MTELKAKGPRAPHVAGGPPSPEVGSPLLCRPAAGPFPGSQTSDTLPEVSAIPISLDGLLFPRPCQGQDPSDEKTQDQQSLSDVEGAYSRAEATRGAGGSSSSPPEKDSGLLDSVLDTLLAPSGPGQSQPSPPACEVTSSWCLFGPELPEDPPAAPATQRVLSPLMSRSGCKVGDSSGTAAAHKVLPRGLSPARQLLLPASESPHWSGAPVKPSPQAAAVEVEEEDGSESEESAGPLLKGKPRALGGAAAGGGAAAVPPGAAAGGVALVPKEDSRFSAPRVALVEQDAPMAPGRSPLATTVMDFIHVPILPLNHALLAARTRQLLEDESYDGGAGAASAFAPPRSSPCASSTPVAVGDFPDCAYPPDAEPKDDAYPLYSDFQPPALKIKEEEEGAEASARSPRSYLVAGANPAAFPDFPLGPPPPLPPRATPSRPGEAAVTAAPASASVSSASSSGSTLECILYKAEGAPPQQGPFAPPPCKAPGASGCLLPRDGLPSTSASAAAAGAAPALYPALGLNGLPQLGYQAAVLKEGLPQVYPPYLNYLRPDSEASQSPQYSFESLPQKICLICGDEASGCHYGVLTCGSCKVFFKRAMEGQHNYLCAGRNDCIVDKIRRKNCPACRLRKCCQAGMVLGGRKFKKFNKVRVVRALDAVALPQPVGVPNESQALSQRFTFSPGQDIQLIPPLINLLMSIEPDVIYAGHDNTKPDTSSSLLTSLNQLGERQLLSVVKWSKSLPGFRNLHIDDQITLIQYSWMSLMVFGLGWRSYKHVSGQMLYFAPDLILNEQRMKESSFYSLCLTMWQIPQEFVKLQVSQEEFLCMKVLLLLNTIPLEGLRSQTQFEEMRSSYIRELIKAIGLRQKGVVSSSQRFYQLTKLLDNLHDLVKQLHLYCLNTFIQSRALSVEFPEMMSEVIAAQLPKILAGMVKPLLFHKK
Nuclear receptor subfamily 1 group I member 2 (Homo sapiens), sequence (O75469 whole entry, looked up): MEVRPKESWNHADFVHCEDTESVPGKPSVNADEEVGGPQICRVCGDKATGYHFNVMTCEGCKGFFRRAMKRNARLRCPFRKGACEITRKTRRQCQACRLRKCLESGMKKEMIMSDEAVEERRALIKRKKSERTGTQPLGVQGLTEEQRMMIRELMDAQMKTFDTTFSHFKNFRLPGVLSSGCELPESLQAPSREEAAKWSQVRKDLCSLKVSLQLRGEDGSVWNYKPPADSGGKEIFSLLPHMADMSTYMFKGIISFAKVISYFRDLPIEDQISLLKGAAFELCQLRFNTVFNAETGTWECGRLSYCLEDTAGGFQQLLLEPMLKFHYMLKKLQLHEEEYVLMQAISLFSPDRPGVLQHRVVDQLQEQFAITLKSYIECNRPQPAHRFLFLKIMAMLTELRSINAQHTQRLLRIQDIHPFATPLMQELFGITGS
Thyrotropin-releasing hormone receptor (Homo sapiens), sequence (P34981 whole entry, looked up): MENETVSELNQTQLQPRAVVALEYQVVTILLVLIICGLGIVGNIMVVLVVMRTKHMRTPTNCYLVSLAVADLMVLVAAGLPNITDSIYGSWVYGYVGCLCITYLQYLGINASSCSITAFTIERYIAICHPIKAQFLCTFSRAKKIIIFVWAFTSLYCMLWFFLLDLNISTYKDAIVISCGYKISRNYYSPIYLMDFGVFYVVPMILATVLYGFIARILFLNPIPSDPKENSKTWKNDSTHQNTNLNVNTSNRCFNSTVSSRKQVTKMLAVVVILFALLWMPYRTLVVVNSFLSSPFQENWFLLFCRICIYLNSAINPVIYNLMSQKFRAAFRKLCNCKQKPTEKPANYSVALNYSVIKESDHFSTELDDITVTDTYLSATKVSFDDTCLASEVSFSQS

With `O=C(O)[C@H](O)[C@@H](O)[C@H](O[C@@H]1O[C@H](CO)[C@H](O)[C@H](O)[C@H]1O)[C@H](O)CO`, the Potency result in [1], in assay [2], in assay [3], in [4], in assay [5] and in assay [6] was “inactive” each time. Further, the Potency result in assay [7], in assay [9], in [10], in assay [11], in [12] and in [13] was “inactive” each time. For the same compound, the Potency entry in [14] and in [15] was “inactive” each time. Further, the compound was called inactive in [8].
For the compound `C#C[C@]1(OC(C)=O)CC[C@H]2[C@@H]3CCC4=C/C(=N/O)CC[C@@H]4[C@H]3CC[C@@]21CC`, the Potency result in assay [1], in assay [5], in assay [6], in [7], in assay [12] and in [13] was “inactive” throughout. Also, the Potency entry in [17] was “inactive”. Besides, the Potency in assay [16] is 29.8 µM (active); in assay [14] it was 29.8 µM (active); in assay [18], 7.94 µM (active); in assay [15], 27.5 µM (active). The outcome in assay [8] was inactive.
With `CCn1c2ccccc2c2cc([N+](=O)[O-])ccc21`, the Potency result in assay [1], in [19], in [3], in [4], in assay [5] and in [7] was “inactive” in each case. The Potency result in assay [9], in assay [10], in assay [11], in [12], in assay [13] and in [15] was “inactive” throughout. Further, the result in assay [8] was inactive. Besides, the Potency in assay [14] is 19.3 µM (active).
On to `CCC(CC)(CC(=O)Nc1cccc(/C=C/c2nc(C3CCC3)cs2)c1)C(=O)O`, for which the Potency entry in assay [1], in assay [19], in assay [2], in [4], in [6] and in assay [7] was “inactive” each time. Besides, the Potency result in assay [9], in assay [10], in assay [12], in assay [17] and in assay [15] was “inactive” each time. Moreover, the compound was called inactive in [8]. Moreover, in assay [14], the Potency was 23.7 µM (active).
As for `CCC(=O)OC(=O)CC`, the Potency result in assay [1], in [16], in [2], in assay [5], in assay [6] and in assay [7] was “inactive” in each case. Further, the Potency entry in assay [9], in [10], in assay [11], in assay [13] and in assay [14] was “inactive” throughout. The Potency is 54 µM (active) in [3] and 62.8 µM (active) in assay [15]. Also, the compound was classed as inactive in assay [8].
As for `Cc1c(C)c([N+](=O)[O-])c(C(C)(C)C)c([N+](=O)[O-])c1C`, the Potency result in [1], in assay [2], in [3], in assay [5], in assay [6] and in [7] was “inactive” in each case. For the same compound, the Potency result in assay [9], in [10], in assay [11], in assay [12] and in assay [15] was “inactive” each time. Besides, in assay [8], the result was inactive.
In the case of `Cc1cc(=O)oc2cc(O)cc(O)c12`, the Potency entry in assay [1], in [16], in assay [2], in [4], in [5] and in assay [7] was “inactive” throughout. Also, the Potency entry in [9], in assay [10], in [12] and in assay [15] was “inactive” in each case. Further, the result in assay [8] was inactive. Also, the Potency in assay [14] was 61.3 µM (active).
`Oc1ccccc1O`: the Potency result in assay [1], in [19], in assay [4], in [5], in [6] and in [7] was “inactive” in each case. For the same compound, the Potency result in assay [9], in [10], in assay [12], in [13] and in assay [15] was “inactive” throughout. For the same compound, in assay [8], the call was inactive. For the same compound, the Potency was 27.6 µM (active) and 21.7 µM (active) in [11]; 22 µM (active) and inactive in assay [14].
